# Tested on: Schistosoma mansoni schistosomula (LE)
# Experiment: XTT viability relative to DMSO control; higher = more viable (less active)
# Details: 72 h; 10 µM
# Description: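 XTT/PMS was then added for a further 24 h (72 h total) and A450 was read. % viability = (sample - heat-killed control)/(DMSO control - heat-killed control) x 100, from duplicate wells in two independent experiments.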
row,SMILES,XTT viability
1,c1ccc(Oc2ccc(-c3cc(CN4CCOCC4)[nH]n3)cc2)cc1,85.9%
2,O=C(Nc1nc(-c2ccccn2)cs1)c1cncn1-c1ccccc1,68.7%
3,c1ccc(C[C@@H]2CN(c3nccc(Oc4ccc(-n5ccnc5)cc4)n3)CCN2)cc1,94.4%
4,CC(C)C(Oc1cccc2ccccc12)C(=O)O (stereo not given),108%
5,CCCCc1ccc(NC(=O)Nc2ccc(O[C@H]3CCCC[C@@H]3N(C)c3ccccc3)c(F)c2)cc1,33.7%
6,O=C1COCc2ccc(Br)cc2N1Cc1ccc(C(F)(F)F)cc1,99.5%
7,CNCCC(Oc1ccc(C(F)(F)F)cc1)c1ccccc1 (stereo not given),20.4%
8,Cc1ccc(Oc2ccc(NC(=O)CNc3ccccc3N3CCCC3=O)cc2)cc1,77%
9,CCC(NC(=O)c1ccccc1NC(=O)c1ccc(C)cc1)C(=O)OC (stereo not given),82.9%
10,COc1cc(C2=NCCN2)cc2cc(-c3ccc(C4=NCCN4)cc3)oc12,4.86%
11,O=C(NC1CCN(c2ccnc3ccccc23)C1)c1cccc(C(F)(F)F)c1 (stereo not given),103%
12,O=C(C(Cc1c[nH]c2ccccc12)NS(=O)(=O)c1ccc(Cl)cc1)N1CCCCC1 (stereo not given),96.4%
13,Nc1ccc2ncnc(Nc3ccc(OCc4cccc(F)c4)c(Cl)c3)c2c1,55.9%
14,c1ccc(Oc2ccc(-c3cc(N4CCNCC4)[nH]n3)cc2)cc1,25.2%
15,CC(C)(C)OC(=O)N1CCN(c2cc(-c3ccc(Oc4ccccc4)cc3)n[nH]2)CC1,66.1%
16,NS(=O)(=O)c1cncc(-c2ccc3nccc(-c4cn[nH]c4)c3n2)c1,98.4%
17,CCCNC(=O)N1CCC2(CC1)CC(=O)c1cc(C)ccc1O2,102%
18,CN1CCN(c2nccc3nc(-c4ccc(F)c(F)c4)[nH]c23)CC1,110%
19,CC(=O)Oc1ccccc1C(=O)Nc1ncc([N+](=O)[O-])s1,102%
20,Cc1nc(-c2ccccn2)nc(NCCc2ccc(S(C)(=O)=O)cc2)c1Cl,66.9%

row,SMILES,XTT viability
1,CS(=O)(=O)c1ccccc1C(=O)N(Cc1ccccc1)c1ccccc1,106%
2,O=C(NC1CCCCC1)N1CCN(Cc2ccc3c(c2)OCO3)CC1,88.6%
3,Cc1cc(Nc2ccncc2)n2nc(C)c(-c3ccccc3Cl)c2n1,64.9%
4,C[C@H](C(N)=O)N1CCCC[C@@H]1c1ccc(OCc2cccc(F)c2)cc1,88.1%
5,Cc1ccc2c(c1C)NC(=O)C21NN=C(c2ccccc2)S1 (stereo not given),125%
6,COc1cc(C2=NCCN2)ccc1-c1cn(-c2cccc(C3=NCCN3)c2)nn1,72.8%
7,Cc1nnc(NCc2cccc(Cl)c2)c2ccccc12,102%
8,COCC(C)NC(=O)CSc1ncnc2sc(-c3ccccc3)cc12 (stereo not given),93.6%
9,CC(=O)NC[C@@H]1CN(c2ccc(N3CCOCC3)c(F)c2)C(=O)O1,94.2%
10,CCOc1ccc2cc(-c3nn(CC4CCN(C)CC4)c4ncnc(N)c34)ccc2c1,44.3%
11,NS(=O)(=O)c1cccc(-c2ccc3ncc(N4CCOCC4)nc3c2)c1,116%
12,COc1cc2ncnc(NC3CCN(Cc4ccccc4)CC3)c2cc1OC,86.5%
13,COc1ccc(OC)c(NCc2ccc3nc(N)nc(N)c3c2Cl)c1,109%
14,CO[C@H]1/C=C/O[C@@]2(C)Oc3c(C)c(O)c4c(O)c(/c(=C/NN5CCN(C)CC5)c(O)c4c3C2=O)=N\C(=O)/C(C)=C\C=C/[C@H](C)[C@H](O)[C@@H](C)[C@@H](O)[C@@H](C)[C@H](OC(C)=O)[C@@H]1C,116%
15,Cc1cc(C(=O)Nc2cnn(Cc3ccc(Cl)cc3Cl)c2)no1,91.7%
16,Cc1ccc(-c2cc(C(=O)Nc3cccnc3)c3cc(Br)ccc3n2)cc1,146%
17,COc1cccc(OCC(=O)c2ccc(Br)cc2)c1,101%
18,Cc1ccc(S(=O)(=O)n2cc(-c3ccnc(N)c3)c3cc(Br)cnc32)cc1,4.55%
19,CC[P](CC)(CC)=[Au][S][C@H]1O[C@@H](COC(C)=O)[C@H](OC(C)=O)[C@@H](OC(C)=O)[C@@H]1OC(C)=O,203%
20,COc1ccc(-c2nnc3ccc(-c4cccc(C(C)C)c4)cn23)cc1OC,14.7%

# Reference: the supplement of paper PMC6805474
